Assay [1] in a line: Cellular Toxicity (caspase-3) Hek293 (AID 664).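 Also: cells exposed to compound for 16 h at 37 °C before readout.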 The method, boiled down:
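Activation of caspase-3/7 is measured as increased luminescence from cleaved peptide-aminoluciferin substrate in HEK293 cells treated 16 hours at 37 °C. AC50 values come from Hill-equation fits of concentration-response data.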

Assay [2] can be described thus: Cellular Toxicity (caspase-3) N2a (AID 665).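 Also: compound exposure lasted 16 h at 37 °C before readout.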 The method, boiled down:
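Plated mouse neuroblastoma N2a cells received titrated compounds for 16 h in complete medium. Caspase activity was then detected with a peptide-aminoluciferin luminescent reagent.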

The nature of assay [3]: Cellular Toxicity (caspase-3) NIH 3T3 (AID 666).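 Also: caspase signal read after 16 h compound exposure.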 The method, boiled down:
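Concentration-response qHTS in NIH 3T3 mouse fibroblasts scores caspase-3/7 activation as rising luminescence after 16 hr compound exposure. Signals are scaled between DMSO-only and 100 uM tamoxifen.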

The nature of assay [4]: Cellular Toxicity (caspase-3) Renal Proximal Tubule (AID 667).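 Also: cells exposed to compound for 16 hours at 37 °C before detection.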 The method, boiled down: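 In qHTS format, rat primary proximal tubule cells seeded at 1000 per well are exposed to compounds for 16 hours at 37 °C. An increase in Caspase-Glo 3/7 luminescence indicates caspase activation.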
Assay [5] deals with Cytochrome P450 3A4 (Homo sapiens) (UniProt P08684). Put plainly: qHTS Assay for Inhibitors and Substrates of Cytochrome P450 3A4 (AID 884). Also: potency is read from the fitted curve at half-maximal effect; nearly all actives have a fitted effect of over 50% in size. Put shortly: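 20 nM human CYP3A4 with 25 uM Luciferin-PPXE (at KM) in 200 mM KPO4, preincubated 10 min with compound; NADPH regeneration started a 60 min RT reaction. Luciferin detected by luminescence, normalized to 57 uM ketoconazole as full inhibition.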
A general note: In qHTS, concentration-response curves come from the screen itself.

Assay [6] shares this target. Put plainly: qHTS Assay for Activators of Cytochrome P450 3A4 (AID 885). Also: nearly all actives have a fitted effect of over 65% in size. The method, boiled down:
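Quantitative HTS format: compounds preincubated with 20nM human CYP3A4 and Luciferin-PPXE substrate at KM, reaction started by NADPH regeneration, stopped after 60 min, luciferase luminescence read 20 min later.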

A short description of assay [7]: Cell Viability - LYMP2-001 (AID 921). Also: series mostly up to about 92 µM; nearly all actives have a fitted effect of over 70% in size. Put shortly: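 qHTS, 1536-well; lymphoblastoid cells, 24 hr compound, 37 C; ATP by CellTiter-Glo, 30 min RT; luminescence; Hill-fit AC50.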
Assay [8] is described as follows: MultiTox-Fluor Cytotoxicity Assay - LYMP1-001 - Dead Cells (AID 946). Put shortly: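 In this qHTS, 15 uM tetraoctylammonium bromide defined 100% and DMSO defined basal activity. Lymphoblastoid cells (LYMP1-001, 2500 per well) received compound for 16 hr at 37 C before a fluorogenic dead-cell substrate readout at 485/520 nm.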
Assay [9] in a line: MultiTox-Fluor Cytotoxicity Assay - LYMP1-001 - Live Cells (AID 947).
Assay [10] is described as follows: Cell Viability - LYMP1-002 - Assay at 16 hr (AID 948). Put shortly:
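Acute cytotoxicity is scored as a concentration-dependent fall in intracellular ATP in a human lymphoblastoid line (LYMP1-002) after 16 hr compound exposure at 37 C, measured by luciferase luminescence.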

Assay [11] in a line: MultiTox-Fluor Cytotoxicity Assay - LYMP1-002 - Live Cells (AID 955). The method, boiled down: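 Cytotoxicity in the human lymphoblastoid line LYMP1-002 is measured as loss of live-cell protease activity after 16 h treatment in complete culture medium. AC50 is derived from Hill-equation fits of qHTS concentration-response data.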
Assay [12] is described as follows: MultiTox-Fluor Cytotoxicity Assay - LYMP1-002 - Dead Cells (AID 960). Also: nearly all actives have a fitted effect of over 60% in size. The method, boiled down:
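Acute cytotoxicity in a human lymphoblastoid line is scored as rising dead-cell protease signal after 16 hr exposure at 37 C, measured fluorometrically (485/520).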

Assay [13] in a line: MultiTox-Fluor Cytotoxicity Assay - LYMP1-003 - Dead Cells (AID 961). Also: nearly all actives have a fitted effect of over 70% in size. The method, boiled down: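 Acute toxicity is scored as increased dead-cell protease activity in human lymphoblastoid LYMP1-003 cells after 16 h compound exposure in complete culture medium. Activity is normalized to DMSO basal and 15 uM tetraoctylammonium bromide as full response.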
A short description of assay [14]: MultiTox-Fluor Cytotoxicity Assay - LYMP1-003 - Live Cells (AID 962).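 Also: cytotoxic hits lower the live-cell protease signal.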 Put shortly: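 Cells plated at 2500 per well and incubated 5 hr; compounds added and incubated 16 hr at 37 C; MultiTox-Fluor reagent added for 60 min at room temperature; fluorescence of liberated AFC measured at 405/510 nm.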
The nature of assay [15]: Cell Viability - LYMP1-003 - Assay at 24 hr (AID 963). The method, boiled down: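 Acute toxicity in LYMP1-003 lymphoblastoid cells: 24 hr compound treatment at 37 C, ATP measured with CellTiter-Glo after 30 min at room temperature. AC50 derived by fitting the Hill equation to qHTS titrations.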
Assay [16] in a line: Cell Viability - LYMP1-003 - Assay at 40 hr (AID 964). Also: series mostly up to about 92 µM; nearly all actives have a fitted effect of over 60% in size. The method, boiled down:
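This qHTS cytotoxicity screen treats human lymphoblastoid cells (LYMP1-003) with compounds for 40 hr and quantifies cellular ATP via luciferase luminescence.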

Assay [17] in a line: Cell Viability - LYMP2-003 (AID 965).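 Also: cells exposed to compounds for 24 h before reading; nearly all actives have a fitted effect of over 50% in size.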 The method, boiled down: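 Acute cytotoxicity is scored as a concentration-dependent drop in intracellular ATP, measured by luciferase luminescence in human lymphoblastoid cells treated for 24 hours at 37 C. AC50 values derive from Hill-equation modelling.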
A short description of assay [18]: Cell Viability - LYMP2-004 (AID 966). Also: nearly all actives have a fitted effect of over 65% in size. The method, boiled down:
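Acute toxicity is scored as a concentration-dependent drop in intracellular ATP, quantified by luciferase luminescence, in human lymphoblastoid cells exposed to compound for 24 hr. AC50 derives from Hill-equation modelling.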

Assay [19] is described as follows: Cell Viability - LYMP2-005 (AID 967). Also: series mostly up to about 92 µM. Put shortly: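 qHTS viability screen in LYMP2-005 cells: 24 h at 37 C with compound, ATP luminescence via CellTiter-Glo, AC50 from Hill curves.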
The nature of assay [20]: Cell Viability - LYMP2-009 (AID 968). Also: series mostly up to about 92 µM; nearly all actives have a fitted effect of over 55% in size.
Assay [21] can be described thus: Cell Viability - LYMP2-011 (AID 969). Also: nearly all actives have a fitted effect of over 60% in size. Put shortly:
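Acute toxicity is scored as a concentration-dependent drop in intracellular ATP of a human lymphoblastoid line after 24 hr treatment. Values are AC50s modeled with the Hill equation.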

Assay [22] in a line: Cell Viability - LYMP2-013 (AID 970). Also: series mostly up to about 92 µM; nearly all actives have a fitted effect of over 55% in size. Put shortly:
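Acute toxicity was measured in human lymphoblastoid cells (2500/well) exposed to compound titrations for 24 hr, with ATP luminescence (CellTiter-Glo) as read-out and AC50 fitted by Hill equation.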

Assay [23] can be described thus: Cell Viability - LYMP2-015 (AID 971). Also: nearly all actives have a fitted effect of over 55% in size. The method, boiled down: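 Acute toxicity was scored as a concentration-dependent drop in intracellular ATP in lymphoblastoid cells after 24 hr compound exposure in complete medium. Detection used CellTiter-Glo luciferase luminescence.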

SMILES strings stand for the structures. Unmarked numbers belong to inactive results. Records with an inconclusive call do not appear. Active and inactive are the calls of the source. Calls follow the shape of the dose curve; as a rule, active = well fitted curve in the direction sought with a large enough effect; inconclusive = small, poorly fitted or top-dose-only effect, or another doubt; inactive = no such curve, though single readings can be large; an effect the other way counts as inactive or inconclusive.

Sequence of Cytochrome P450 3A4 (Homo sapiens) (P08684 whole entry, looked up): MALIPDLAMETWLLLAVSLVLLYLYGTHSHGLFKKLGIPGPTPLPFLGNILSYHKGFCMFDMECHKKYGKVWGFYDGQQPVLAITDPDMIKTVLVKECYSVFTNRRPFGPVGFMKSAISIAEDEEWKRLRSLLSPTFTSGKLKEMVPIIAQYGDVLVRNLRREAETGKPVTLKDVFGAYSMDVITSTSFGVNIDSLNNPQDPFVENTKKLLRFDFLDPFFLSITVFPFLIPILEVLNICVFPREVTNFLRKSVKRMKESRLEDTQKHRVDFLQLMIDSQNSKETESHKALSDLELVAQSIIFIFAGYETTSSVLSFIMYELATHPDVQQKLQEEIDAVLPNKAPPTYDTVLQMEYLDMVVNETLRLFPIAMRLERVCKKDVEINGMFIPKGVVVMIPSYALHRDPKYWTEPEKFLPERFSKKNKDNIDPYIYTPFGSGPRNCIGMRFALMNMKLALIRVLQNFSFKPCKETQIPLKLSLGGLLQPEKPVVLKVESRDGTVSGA

`CC(C)(c1cc(Br)c(O)c(Br)c1)c1cc(Br)c(O)c(Br)c1`: the call in [1], in [2], in assay [3], in assay [4], in assay [7] and in assay [8] was inactive. The call in assay [9], in [10], in assay [11], in assay [12], in [13] and in assay [14] was inactive. The outcome in assay [15], in assay [16], in [17], in assay [18], in assay [19] and in [20] was inactive. Besides, the outcome in [21], in assay [22] and in assay [23] was inactive. Also, the Potency in assay [5] is 15.8 µM (active). In assay [6], the Potency result was “inactive”.

These data come from PubChem BioAssay (NCATS).
